Assay [1] addresses Single-stranded DNA cytosine deaminase (Homo sapiens) (UniProt Q9GZX7). Put plainly: Validation qHTS assay for inhibitors of Activation Induced Cytidine Deaminase (AID): AID signal (AID 1347429). The settings on record: Recombinant AID, FRET ssDNA deamination with UDG, fluorescence; series mostly up to 115 µM. A digest of the protocol:
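Steps: dispense AID with UDG; pin-transfer compound up to 114 uM final; add DJC20/DJC23 substrate and hold 4 hr at room temperature; add NaOH, hold 30 min; read FRET signal (540/590 nm).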

Assay [2] can be described thus: Primary qHTS for inhibitors of La Crosse Virus (LACV) - induced cell death in SH-SY5Y cells (AID 1508616).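 Note: top concentration of the series differs between compounds; higher means more rescue of cells from virus-induced death.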 Particulars: SH-SY5Y LACV cytopathicity rescue, ATP luminescence, 6 d; series mostly up to 4.29 µM. A digest of the protocol: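 SH-SY5Y, 6000 cells/well; cpd via pin tool in DMSO; LACV 0.01 MOI; 6 d 37C 5% CO2; ATPLite, 5 min RT; luminescence normalized to ±virus DMSO controls.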
On the technique in general: Quantitative high-throughput screening tests each substance at several concentrations.

The target of assay [3] is Calcium and integrin-binding protein 1 (Homo sapiens) (UniProt Q99828). Put plainly: Validation qHTS for Identification of Calcium Integrin Binding protein 1 (CIB1) Competitor (AID 1508618). The settings on record: CIB1-GST / FITC-alphaIIb peptide fluorescence polarization; series mostly up to 114 µM. The procedure, abridged: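 In this qHTS validation, the LOPAC set (up to 114 uM) was tested for blocking CIB1 binding to a fluorescein-tagged alphaIIb peptide, with FP detection at 480/540 nm.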
Calcium and integrin-binding protein 1 (Homo sapiens), sequence (Q99828 whole entry, looked up): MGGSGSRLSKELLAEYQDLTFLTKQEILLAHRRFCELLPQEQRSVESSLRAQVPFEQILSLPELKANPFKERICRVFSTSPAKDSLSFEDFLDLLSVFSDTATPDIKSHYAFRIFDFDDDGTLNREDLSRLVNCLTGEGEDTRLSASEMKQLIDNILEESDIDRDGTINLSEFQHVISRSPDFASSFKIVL

For assay [4] the target is unchanged. In words: Primary qHTS for Identification of Calcium Integrin Binding Protein 1 (CIB1) Competitor (AID 1508620). Note: top concentration of the series differs between compounds. Particulars: CIB1-GST / FITC-alphaIIb peptide fluorescence polarization; series mostly up to 57.7 µM. A digest of the protocol:
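Fluorescence polarization competition: CIB1-GST (1 uM final) preincubated with compound 15 min at room temperature, then FITC-labeled alphaIIb peptide (100 nM final) added for another 15 min. Polarization read at Ex 480/Em 540.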

Assay [5] in a line: Primary qHTS for small molecule stabilizers of the endoplasmic reticulum resident proteome: Secreted ER Calcium Modulated Protein (SERCaMP) assay (AID 1508630). Note: potency is the fitted concentration of half-maximal effect. The settings on record: SH-SY5Y GLuc-SERCaMP (Gaussia luciferase released on ER calcium loss) secretion, thapsigargin, luminescence; series mostly up to 38.4 µM. The procedure, abridged:
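The SH-SY5Y reporter protocol was run at 3 concentrations up to 38.3 uM (primary) or 11 concentrations (follow-up): 16 h compound, 100 nM thapsigargin for 4 h, then extracellular luciferase luminescence.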

Assay [6] in a line: A High-Content qHTS Against Drug Library for the Identification of Small Molecules that Inhibit DYT1 Early Onset Primary Dystonia-Associated Cell Pathology (AID 1645839; calls by dose curve). Particulars: HEK293 Flp-In EGFP-delE TorsinA, punctate imaging, 48 h; series mostly up to 46.1 µM. A digest of the protocol: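 Induced EGFP-delE TorsinA cells are imaged after 48 h of compound treatment. Punctate fusion-protein distribution gives the %pathology value, while nuclei counts flag toxicity. Wild-type EGFP-hTOR1A cells define the normal pattern.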

Assay [7] is described as follows: Counterscreen qHTS for small molecule stabilizers of the endoplasmic reticulum resident proteome: GLuc-NoTag assay (AID 1508627). Note: potency is the fitted concentration of half-maximal effect. The settings on record: Gaussia luciferase NoTag secretion counterscreen, luminescence, thapsigargin 100 nM for final 4 h; series mostly up to 76.4 µM. A digest of the protocol:
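Secreted GLuc lacking the SERCaMP modification is measured in SH-SY5Y cells exposed to compound for 19 h and then to thapsigargin (100 nM, 4 h) to deplete ER calcium; hits retested at 11 concentrations, up to 76.6 uM.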
For orientation: Counterscreens check selectivity or assay interference.

Assay [8] in a line: Cell Viability qHTS for small molecule stabilizers of the endoplasmic reticulum resident proteome (AID 1508629).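 Note: human SH-SY5Y neuroblastoma cells carrying the GLuc-SERCaMP reporter; compound exposure about 46 h in total before the viability read.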 The settings on record: cell viability counter-screen, 100 nM thapsigargin for final 4 h.
Assay [9] is described as follows: Confirmatory qHTS for small molecule stabilizers of the endoplasmic reticulum resident proteome: Secreted ER Calcium Modulated Protein (SERCaMP) assay (AID 1508628). Note: nearly all actives have a fitted effect of over 40% in size. The settings on record: SERCaMP secreted luciferase ER calcium/proteostasis reporter; series mostly up to 76.3 µM. A digest of the protocol:
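Reporter secretion upon ER calcium depletion (100 nM thapsigargin, 4 h, 37C) is measured as medium luminescence with coelenterazine, after 16 h compound pretreatment of SH-SY5Y-GLuc-SERCaMP cells; primary at three concentrations up to 38.3 uM, follow-up at 11 (up to 76.6 uM).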

Molecules are shown by their SMILES. Unmarked numbers belong to inactive results. Records with an inconclusive call do not appear. Entries that show only a call come without a potency. Activity calls are given as the source filed them. Unless noted, calls come from the whole dose curve; as a rule, active = well fitted curve in the direction sought with a large enough effect; inconclusive = small, poorly fitted or top-dose-only effect, or another doubt; inactive = no such curve, though single readings can be large; an effect the other way counts as inactive or inconclusive.

Single-stranded DNA cytosine deaminase (Homo sapiens), sequence (Q9GZX7 whole entry, looked up): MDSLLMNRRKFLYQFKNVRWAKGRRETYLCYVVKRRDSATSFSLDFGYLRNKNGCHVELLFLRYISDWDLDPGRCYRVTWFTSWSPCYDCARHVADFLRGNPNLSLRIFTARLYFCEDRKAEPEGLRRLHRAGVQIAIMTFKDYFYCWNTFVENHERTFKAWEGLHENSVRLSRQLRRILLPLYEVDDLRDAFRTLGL

As for `CC(C)NCC(O)COc1ccc(COCCOC(C)C)cc1` (centres undefined), the Potency entry in [1], in assay [3], in assay [5] and in assay [6] was “inactive” in each case. Besides, the compound was called inactive in [2] and in [4].

Consider `O=C(Nc1nc2ccccc2n1CCN1CCOCC1)c1cccc([N+](=O)[O-])c1`, for which the Potency result in assay [1] and in assay [3] was “inactive” each time. Further, the call in assay [2] and in assay [4] was inactive.

For the compound `OC(CN1CCC(Cc2ccc(F)cc2)CC1)c1ccc(Cl)cc1` (centres undefined), the Potency entry in assay [1], in assay [3], in assay [5] and in assay [6] was “inactive” each time. The compound was classed as inactive in [2] and in assay [4]. The Potency in [7] is 17.8 µM (active). Further, the max response in [8] was -25.9%.

Regarding `Oc1ccc(C2CNCCc3c2cc(O)c(O)c3Cl)cc1` (centres undefined), the Potency entry in [1], in [3], in assay [7], in assay [5] and in [6] was “inactive” in each case. The compound was called inactive in [2] and in assay [4]. Also, the max response in [8] is -10.9%.

As for `CCN(CC)CCCC(C)Nc1ccnc2cc(Cl)ccc12` (centres undefined), the Potency result in assay [9] was “inactive”.

On to `Nc1nc2c(ncn2COCCO)c(=O)[nH]1`, for which the Potency result in assay [9] is “inactive”.

As to `COc1ccc(CC2=NN3C([C@@H](CCc4ccccc4)[C@@H](C)O)=NC(C)C3C(=O)N2)cc1OC` (some centres undefined), the outcome in [4] was inactive. In [5], the Potency result was “inactive”.

On to `Nc1cccc(S(=O)(=O)N2CCCN(S(=O)(=O)c3ccc4c(c3)OCCO4)CC2)c1`, for which the outcome in assay [4] was inactive. Also, the Potency result in [5] is “inactive”.

Turning to `COc1cc(Nc2ncc3c(n2)-c2ccc(Cl)cc2C(c2c(F)cccc2OC)=NC3)ccc1C(=O)O`, the outcome in assay [4] was inactive.

As to `Cc1cc(Nc2nc(N[C@@H](C)c3ncc(F)cn3)ncc2Cl)n[nH]1`, in assay [4], the outcome was inactive.

For the compound `NC(=O)c1ccc(I)c([N+](=O)[O-])c1`, the outcome in assay [4] was inactive. Further, the Potency entry in assay [5] was “inactive”.

As for `O=C(C=Cc1ccc(/C=C/C(=O)Nc2ccc(C3=NCCN3)cc2)cc1)Nc1ccc(C2=NCCN2)cc1`, the result in [4] was inactive. Also, in assay [5], the Potency result was “inactive”.

Regarding `Cc1n[nH]c(C)c1Cc1sc2c(c1C(=O)N1C[C@H](O)CO1)c(=O)n(C)c(=O)n2CC(C)C`, the result in assay [4] was inactive.

As for `CCCn1c(=O)c2[nH]c(C34CC5CC3C[C@@H](C5)C4)nc2n(CCC)c1=O`, the result in assay [4] was inactive. Also, in [5], the Potency entry is “inactive”.

Turning to `NC(=O)C1CCCc2c1[nH]c1ccc(Cl)cc21` (centres undefined), the result in assay [4] was inactive. For the same compound, in [5], the Potency result was “inactive”.

Regarding `OCCC#Cc1nc(-c2ccc(F)cc2)c(-c2ccncc2)n1CCCc1ccccc1`, in [4], the outcome was inactive. Besides, in [5], the Potency result is “inactive”.

In the case of `CCN(c1ccccc1)c1cc(NC)[n+](C)c(C)n1`, in assay [4], the outcome was inactive. The Potency result in assay [5] was “inactive”.

`Cc1cc(-c2ccc(CC(=O)Nc3ccc(-c4cccnc4)cc3)cc2)ccn1`: in assay [4], the outcome was inactive. For the same compound, in assay [5], the Potency entry was “inactive”.

Consider `COc1ccc(COc2cc3oc(=O)c4cc(C(C)O)ccc4c3cc2OC)cc1` (centres undefined), for which, in assay [4], the result was inactive. Further, the Potency result in [5] was “inactive”.

With `CS(=O)(=O)Oc1ccc2c(NC(N)=O)c(C(=O)c3ccc(Cl)cc3Cl)oc2c1`, the outcome in assay [4] was inactive.

In the case of `Cn1cc(-c2ccc3nnc(C(F)(F)c4ccc5ncccc5c4)n3n2)cn1`, the outcome in assay [4] was inactive. Further, the Potency in [5] was 14.9 µM (active).

For `Cc1cc(SCc2sc(-c3ccc(C(F)(F)F)cc3)nc2C)ccc1OCC(=O)O`, in assay [4], the outcome was inactive. In addition, the Potency result in [5] is “inactive”.

As to `COc1ccc(C2=N[C@H](c3ccc(Cl)cc3)[C@H](c3ccc(Cl)cc3)N2C(=O)N2CCNC(=O)C2)c(OC(C)C)c1`, in [4], the outcome was inactive. Moreover, the Potency entry in [5] was “inactive”.

On to `CN(C)c1ccc(Nc2nc(N)n(C(=O)c3c(F)cccc3F)n2)cc1`, for which, in [4], the result was inactive.

Regarding `CN[C@@H](C)C(=O)N[C@H]1CCCC[C@H]2CC[C@@H](C(=O)N[C@@H](c3ccccc3)c3cn(CCCCc4ccc(CCCCn5cc([C@@H](NC(=O)[C@@H]6CC[C@@H]7CCCC[C@H](NC(=O)[C@H](C)NC)C(=O)N76)c6ccccc6)nn5)cc4)nn3)N2C1=O`, in [4], the result was inactive. Also, in [5], the Potency result is “inactive”.

For the compound `NC(=O)c1ccc(-c2nc(-c3ccc4c(c3)OCCO4)c(-c3ccccn3)[nH]2)cc1`, the result in assay [4] was inactive. In addition, the Potency result in assay [5] is “inactive”.

In the case of `CC(C=CC1=C(C)CCCC1(C)C)=CC=CC(C)=CC(=O)O`, in [4], the outcome was inactive. For the same compound, in assay [5], the Potency result was “inactive”.

For the compound `COCCNCCCn1c(C(=O)CF)c(-c2ccc(C)cc2)c2c(N)ncnc21`, the outcome in [4] was inactive. The Potency result in [5] was “inactive”.

As to `COc1ccc(-c2ccc3c(N4CCOCC4)nc(N4C[C@@H](C)O[C@@H](C)C4)nc3n2)cc1CO`, the result in assay [4] was inactive. Also, the max response in assay [8] is -27.3%. For the same compound, the Potency in assay [5] is 14.9 µM (active).

Consider `COc1cc(Oc2ccnc3cc(OC)c(OC)cc23)ccc1NC(=O)NC(C)c1nccs1` (centres undefined), for which the outcome in assay [4] was inactive. Also, in assay [5], the Potency entry was “inactive”.

Turning to `O=c1ncn2nc(Sc3ccc(F)cc3F)ccc2c1-c1c(Cl)cccc1Cl`, the outcome in [4] was inactive.

As to `Cc1ccc(NC(=O)c2cccc(C(C)(C)C#N)c2)cc1Nc1ccc2ncn(C)c(=O)c2c1`, the outcome in [4] was inactive. In addition, in assay [5], the Potency result is “inactive”.

For `COc1ccc(-c2ccc3c(N4CCOC[C@H]4C)nc(N4CCOC[C@H]4C)nc3n2)cc1CO`, the outcome in assay [4] was inactive. In addition, the Potency entry in assay [5] is “inactive”.

On to `CCc1cc(Nc2nccc(-c3c(-c4ccc(OC)c(C(=O)Nc5c(F)cccc5F)c4)nc4ccccn34)n2)c(OC)cc1N1CCC(N2CCN(S(C)(=O)=O)CC2)CC1`, for which the result in [4] was inactive. For the same compound, the Potency in [5] is 0.006 µM (active).

As to `Cc1csc(NC(=O)c2sc3nc4c(c(C(F)(F)F)c3c2N)CCC4)n1`, the result in assay [4] was inactive. In addition, the Potency result in [5] is “inactive”.

Consider `COc1ccccc1[C@H](c1cccc2ccccc12)[C@@](C)(C#N)C(=O)N1CCC(c2cccc(C(F)(F)F)c2)CC1`, for which, in assay [4], the result was inactive.

As for `CCn1c(-c2nonc2N)nc2c(C#CC(C)(C)O)ncc(OC[C@H]3CCCNC3)c21`, the outcome in assay [4] was inactive. Moreover, the Potency entry in assay [5] is “inactive”.

In the case of `Cc1c(CN2CCN(C(=O)C(C)C)CC2)sc2c(N3CCOCC3)nc(-c3cnc(N)nc3)nc12`, in [4], the outcome was inactive. Further, the Potency entry in assay [5] is “inactive”.

With `CCCS(=O)(=O)Nc1ccc(F)c(C(=O)c2c[nH]c3ncc(-c4ccc(Cl)cc4)cc23)c1F`, the result in [4] was inactive. Moreover, the Potency result in assay [5] is “inactive”.

Regarding `CC(C)(N)C(=O)N[C@H](COCc1ccccc1)C(=O)N1CCC2(CC1)CN(S(C)(=O)=O)c1ccccc12`, the outcome in assay [4] was inactive. In assay [5], the Potency result was “inactive”.

Take `Fc1ccc(Cl)cc1-c1nc(Nc2ccncc2)c2nccnc2n1`: the outcome in assay [4] was inactive.

With `O=S(=O)(N=Cc1c(O)ccc2ccccc12)c1cccs1`, the result in [4] was inactive. In addition, the Potency result in assay [5] is “inactive”.

`CNC(=O)c1ccccc1Sc1ccc2c(/C=C/c3ccccn3)n[nH]c2c1`: the Potency entry in [6] was “inactive”.
